Bioassay records (PubChem BioAssay)
VACV Venus inh = qHTS for Stage-Specific Inhibitors of Vaccinia Orthopoxvirus: Venus Reporter Primary qHTS; Vaccinia virus Venus reporter expression, fluorescence; Potency, µM (highest dose often 36.5 µM), most hits filed as inhibitors; hit rate 0.46% among 330,000; AID 720580, 2013; calls by dose curve; tested in A549 cells; note: nearly all actives have a fitted effect of over 30% in size
Sm TGR block = qHTS Assay for the Inhibitors of Schistosoma Mansoni Peroxiredoxins; Potency, µM (series often up to 114 µM), hits mostly inhibitors; Schistosoma mansoni thioredoxin glutathione reductase (TGR), Q962Y6; hit rate 3% among 360,000; purified TGR, DTNB reduction, TNB absorbance 405 nm; AID 485364, 2010; note: nearly all actives have a fitted effect of over 60% in size
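First, TGR (20 nM dispensed) and NADPH were mixed with compound. Second, a 15 min room-temperature incubation followed. Third, further NADPH and then DTNB were added to start the reaction. Finally, TNB absorbance was monitored kinetically.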
HCV inhibitor = qHTS Assay for Inhibitors of Hepatitis C Virus (HCV) | Huh7.5.1 HCVcc-Cre infection, luciferase reporter, 44 h | Potency, µM (series often up to 41.8 µM), most hits filed as inhibitors | hit rate 3.4% among 340,000 | AID 651820, 2012
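Cells seeded at 1,000/well and cultured 4 h, then compounds added followed by HCVcc-Cre virus (~0.5 moi). After 44 h further culture, luciferase substrate was added, plates held 15 min at room temperature, and luminescence read for 15 sec.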
HCMV antiviral = qHTS Assay for inhibitors of the human cytomegalovirus (HCMV). HFF cells, HCMV-luciferase reporter, 72 h; stronger effect = lower value. activity change, negative = inhibition, % at 57.5 µM. hit rate 4.5% among 410,000. AID 1259415, 2018; in the data active = activity change below about -60%; inconclusive = no clear call, values can overlap the other calls; inactive = above about -39%
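Cell-based, HFFs, 1000 cells/well, 16 h 37C; cpds in DMSO + HCMV-luc, MOI 1 PFU/cell; 72 h 37C; OneGlo luminescence after 5 min RT; norm. to buffer vs Salinomycin 10uM.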
Vaccinia mCherry = qHTS for Stage-Specific Inhibitors of Vaccinia Orthopoxvirus: mCherry Reporter Primary qHTS | Vaccinia virus mCherry reporter infection, fluorescence | Potency, µM (top dose mostly 36.5 µM), usual class: inhibitors | hit rate 0.63% among 310,000; calls by dose curve; tested in A549 cells; note: nearly all actives have a fitted effect of over 35% in size
FMDV antiviral = High Throughput Screening for Foot and Mouth Disease Virus Antivirals. FMDV antiviral cell-based qHTS. Potency, µM (doses to about 57.9 µM), usual class: inhibitors. hit rate 1.2% among 410,000; calls by dose curve; tested in HEK293T cells; note: read-out not given here; nearly all actives have a fitted effect of over 45% in size
Numbers stand for hits; – = inactive; ? = inconclusive; · = not tested or not shown; [ ] = remark or other dose. Rows were chosen to be rich in hits. Some 9.3% of all compounds tested hit in one or more screens of this group. Unless noted, calls come from the whole dose curve; as a rule, active = well fitted curve in the direction sought with a large enough effect; inconclusive = small, poorly fitted or top-dose-only effect, or another doubt; inactive = no such curve, though single readings can be large; an effect the other way counts as inactive or inconclusive.

SMILES | VACV Venus inh | Sm TGR block | HCV inhibitor | HCMV antiviral | Vaccinia mCherry | FMDV antiviral
CC1=C(C(=O)Nc2cccc(C(=O)N3CCC(C(N)=O)CC3)c2)SCCO1 | · | – | – | – | · | –
O=C(Nc1ccc(Cl)c(S(=O)(=O)N2CCOCC2)c1)c1cc(=O)[nH]c2ccccc12 | · | – | ? | – | · | –
Cc1ccc(-c2c[n+](Cc3ccc(Cl)c(Cl)c3)c3n2CCC3)cc1 | – | – | – | -99 | – | –
COc1ccc(-c2cnc3c(NC=O)cc(-c4cc(OC)c(OC)c(OC)c4)cn23)cc1OC | – | · | · | – | – | –
COCCNc1oc(/C=C/c2ccc(F)cc2)nc1S(=O)(=O)c1ccccc1 | · | 31.6µM | – | – | · | –
C=CCc1cccc(/C=N/NC(=O)C[n+]2ccccc2)c1O | · | – | – | · | · | –
CCCN1Cc2cccc(C(=O)NCCc3cccc(C)c3)c2C1=O | · | – | – | – | · | –
C=CCOc1ccc(/C=C2/C(=O)ON=C2C)cc1OC | – | – | – | – | – | ?
COc1cc(C2c3cc4c(cc3OC(N3CCOCC3)C2C)OCO4)cc(OC)c1OC(C)=O (centres undefined) | ? | · | – | – | – | –
Cc1c(C(=O)O)oc2c1ccc1ccccc12 | – | – | – | – | – | –
Cc1ccc2nc(/C(C#N)=C/c3ccc(O)c(O)c3)[nH]c2c1 | – | – | ? | – | 5.6µM | –
Cc1ccc(N2C(=O)C(Cl)=C(NCCO)C2=O)c(C)c1 | · | 8.9µM | – | – | · | –
Cc1ccc(Cn2c(SCCN3CCCCC3)nc3c2c(=O)n(C)c(=O)n3C)cc1 | ? | – | 13µM | -100 | · | –
COC(=O)c1c(NC(=O)c2nc3ccccc3s2)sc2c1CC(C)(C)NC2(C)C | 11.2µM | – | – | – | ? | –
CCCCn1c(SCC(=O)N2CC(C)CC(C)C2)nc2cc(S(N)(=O)=O)ccc21 (centres undefined) | · | – | – | – | · | –
CC1(C(=O)Nc2ccccc2)Cc2c(-c3ccc4c(c3)OCO4)ccnc2O1 (centres undefined) | – | · | · | – | – | –
CNc1cc(-c2ccccc2C)ncn1 | · | · | · | · | · | –
O=c1c2ccccc2nc(SCc2cn3ccsc3n2)n1-c1ccc(F)cc1 | ? | – | – | -77 | · | ?
COc1ccc(C(=O)Nc2c(C(=O)c3ccc(F)cc3)oc3ccccc23)cc1 | – | – | · | – | – | –
COC(=O)CSc1ncc2c(n1)-c1ccccc1N(Cc1ccc(Cl)cc1)S2(=O)=O | – | – | · | – | – | –
COc1ccc(C2=NN(C(=O)CSc3nnc(-c4ccccc4F)o3)C(c3ccco3)C2)cc1 (centres undefined) | – | – | – | – | – | –
COC(=O)Cn1c(-c2ccc(OC)cc2)c(-c2ccc(OC)cc2)nnc1=O | · | 79µM | – | – | · | –
O=[N+]([O-])c1ccc(S(=O)(=O)CC(CN2CCOCC2)N2CCOCC2)cc1 (centres undefined) | ? | ? | 11µM | -102 | ? | –
CN(/C(=N/S(=O)(=O)c1cccs1)c1ccccc1)c1ccccc1 | – | – | – | – | – | –
Cc1nn(-c2ccccc2)c(-n2cccc2)c1C(=O)N1CCN(c2ccccc2)CC1 | – | – | · | – | – | –
SMILES | VACV Venus inh | Sm TGR block | HCV inhibitor | HCMV antiviral | Vaccinia mCherry | FMDV antiviral
COc1ccc(-c2cc(NC=O)c3ncc(-c4ccc(OC)c(OC)c4)n3c2)c(OC)c1 | ? | · | · | -74.3 | – | –
C=CCc1cccc(/C=N/NC(=O)CNc2ccccc2)c1O | ? | – | ? | -99 | · | –
CCc1ccc(OCCn2c(C3CC(=O)N(Cc4ccc(F)cc4)C3)nc3ccccc32)cc1 (centres undefined) | 11µM | – | · | -105 | ? | –
Cc1cccc(-n2c(C)cc(C(=S)N3CCOCC3)c2C)c1C | – | – | – | – | – | –
O=C(Nc1ccc(Cl)cc1C(F)(F)F)C(Sc1cccc[n+]1[O-])c1ccccc1 (centres undefined) | – | · | – | – | – | –
CC(=O)C1CCC2C3CCC4=CC(=O)C=CC4(C)C3C(=O)CC12C (centres undefined) | – | · | – | – | – | –
N#C/C(=C/c1ccc(N2CCCC2)c([N+](=O)[O-])c1)c1nc2ccccc2[nH]1 | · | – | – | – | · | –
Cc1cccc(C2C=C(c3ccc(C)c(C)c3)Nc3nnnn32)c1 (centres undefined) | – | 40µM | · | – | – | –
CS(=O)(=O)n1nc(OC(=O)c2cccs2)cc1N | – | 40µM | – | – | – | –
COc1ccc(CNC(=O)C[C@H]2C[C@H](C(=O)N(C(C)C)C(C)C)[C@@]3(C)c4[nH]c5ccc(Cl)cc5c4CCN3C2=O)cc1OC | ? | · | 13µM | – | ? | ?
O=c1[nH]c(C2CCCN(S(=O)(=O)c3ccccc3)C2)nc2c1nnn2Cc1ccccc1F (centres undefined) | – | – | – | ? | · | –
Cc1ccc2[nH]cc(C(=O)CCl)c2c1 | – | ? | 25µM | -91 | ? | 11µM
CC1(C)Cc2c(c(N3CCCC3)nc3sc4c(N5CCN(CCO)CC5)ncnc4c23)CO1 | ? | ? | 2.2µM | – | – | ·
Cc1cc(C)c2nc(Nc3nc(CSc4nc5ccccc5[nH]4)cc(=O)[nH]3)nc(C)c2c1 | – | · | ? | -65 | – | ?
O=C(O)c1cccc(N/N=C/c2ccc(F)c(F)c2)c1 | – | – | – | – | – | –
Cn1c(=O)n(C)c2cc([N+](=O)[O-])c(N3CCN(C(=O)c4ccccc4Br)CC3)cc21 | – | · | 13µM | ? | – | 16µM
O=C(Cn1ncc2c1-c1ccccc1OC2)N(Cc1ccco1)C1CCCCC1 | – | ? | – | – | – | –
COc1ccc(Cl)cc1NC(=O)CSc1nccn1-c1ccc(Cl)cc1 | – | – | · | -81.5 | – | ?
COc1ccccc1NC(=O)N1CCn2c(nc3ccccc32)C1 | · | – | – | – | · | –
O=C(CN1C(=O)c2ccccc2C1=O)NCC1COc2ccccc2O1 (centres undefined) | – | – | – | – | – | –
C=C1C(=O)C23CCC4C(C)(C(=O)OC)CCCC4(C)C2CCC1(O)C3 (centres undefined) | 11µM | · | 3.2µM | -99 | 7.9µM | 3.5µM
Cc1cc(=S)cc(C)n1CCO | – | 14µM | – | – | – | –
Cn1cc([N+](=O)[O-])c(C(=O)Nc2cc(Oc3cccnc3)cc([N+](=O)[O-])c2)n1 | – | – | ? | -106.2 | – | ?
COc1ccc(C)cc1NC(=O)Nc1cccc(C(=O)O)c1 | – | – | – | – | – | –
Cc1ccc2nc(-c3cccc(Cl)c3)c(Nc3ccc4c(c3)OCO4)n2c1 | – | – | · | – | – | –
COc1ccc(CC2=CC(=O)c3ccccc3C2=O)cc1 | · | 28µM | 22µM | -97 | · | ?
